Laboratory results taken from PubChem BioAssay (EPA / NIEHS).
Activity calls are given as the source filed them. How the source made its calls: active means hit-call score of the fitted dose curve at least 0.9, where 1 is the maximum; inactive means score below 0.9.

Each compound was assayed on Apoptosis regulator Bcl-2 (Homo sapiens) (UniProt P10415) (assay: LTEA_HepaRG_BCL2: Life Technologies and Expression Analysis (LTEA) Assay for Bcl-2 gene using HepaRG (AID 2283475;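 further: BCL2 transcript by TaqMan qRT-PCR normalised to ACTB GAPDH and POLR2A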)). Conditions: mRNA level, 48 h; actives raise or lower the signal.
Apoptosis regulator Bcl-2 (Homo sapiens), sequence (P10415 whole entry, looked up): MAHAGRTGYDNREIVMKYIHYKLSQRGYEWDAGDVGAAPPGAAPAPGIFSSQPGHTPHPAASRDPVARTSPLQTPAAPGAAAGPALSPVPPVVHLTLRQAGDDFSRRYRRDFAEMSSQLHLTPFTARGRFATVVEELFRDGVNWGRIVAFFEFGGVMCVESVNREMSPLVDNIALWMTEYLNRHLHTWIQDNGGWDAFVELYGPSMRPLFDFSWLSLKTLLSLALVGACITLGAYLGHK
Experimental: LTEA_HepaRG is a cell based, multiplexed-readout assay that uses HepaRG, a human liver cell line, with measurements taken at 48 hours after chemical dosing on a 96-well plate.LTEA_HepaRG_BCL2 is one of 102 assay component(s) measured in the LTEA HepaRG cell culture assay. It is a marker of Cell proliferation, survival, death.Data from the assay component LTEA_HepaRG_BCL2 was analyzed into 1 endpoint. This assay endpoint, LTEA_HepaRG_BCL2, was analyzed with bidirectional fitting relative to DMSO as the negative control and baseline of activity. Using a type of inducible reporter, measures of mRNA induction for gain or loss-of-signal activity can be used to understand regulation of transcription factor activity. To generalize the intended target to other relatable targets, this assay endpoint is annotated to the cell cycle intended target family, where the subfamily is Cell proliferation, survival, death.
A total of 1060 chemcials from the ToxCast library were tested in eight-point concentration-response experiments. Cell culture and cytotoxicity assays were conducted at Thermo Fisher Scientific's Custom Services facility (Madison, WI). A single lot of human HepaRG cells (Thermo Fisher Scientific, Frederick, MD) was used for the cell culture experiments. 96-well format collagen type I coated plates of human HepaRG cells were prepared using established methods. Briefly, cryopreserved HepaRG cells were thawed, plated at a density of approximately 100,000 cells/well in HepaRG Thaw, Plate, and General Purpose media (HPRG770, Thermo Fisher Scientific), and incubated for 48 hours. 0.5% DMSO was selected as vehicle control to balance the requisite need of DMSO in HepaRG cultures to maintain differentiation (for example, baseline metabolism, proportions of hepatocytes vs. cholangiocytes), while enabling further hepatic receptor pathway activation (for example, PXR and CAR) in response to chemical exposure. 48 hours after plating, the culture medium was replaced with HepaRG Serum-Free Incudtion Media. Cells were exposed to each test chemical in duplicate and maintained in CO2 incubators for another 48 hours. Chemical plates were thawed to room temperature and 200x concentrations of treatment groups were prepared. 8-point conentration-reponse curves were made with the highest exposure at 100 uM, followed by half-log dilutions, all in 0.5% DMSO. Each test plate contained variouse controls, induction positive controls (1mM phenobarbital), cytotoxicity positive controls ([…] aflatoxin B1), vehicle controls (0.5% DMSO), and total lysis controls (0.5% DMSO). Cell morphology images were taken using an Essen IncuCyte FLR automated microscope, with six 96-well plates imaged in about 24 minutes. Images were captured and exported and JPEG files. Spent culture media was transfered to black-well plates for the LDH assay, and remaining media was sorted at -80 C for later use. Cells were treated with RLT buffer and frozen until shipped for gene expression analysis. Total RNA was isolated from the cell suspension in 75 uL of Buffer RLT (Qiagen, Germantown, MD 20874) by Quintiles/Expression Analysis (Durham, NC) using a custom isolation procedure. Total RNA from each plate well was transferred to a preamplification plate. Fluidigm's 96.96 Dynamic ArrayTM (Fluidigm, Amsterdam, the Netherlands) technology was used for gene expression analyses by quantitative reverse transcription polymerase chain reaction (qRT-PCR, performed by Quintiles/Expression Analysis, Durham, NC)89. Standard TaqManTM Assays (Applied Biosystems/ThermoFisher Scientific, Foster City, CA) were used to assess the expression of 93 genes selected based on their selectivity and sensitivity to important hepatic receptors known to be modulated by environmental chemicals; importance in human hepatocyte functionality; and hepatotoxicity. […]

SMILES | outcome | AC50
CC(COCC(C)OC(=O)c1ccccc1)OC(=O)c1ccccc1 (stereo not given) | inactive | 
O=[Si]=O | inactive | 
Cc1cc(Cc2ccc(N)c(C)c2)ccc1N | inactive | 
Cc1c(C)c2c(c(C)c1O)CCC(C)(COc1ccc(CC3SC(=O)NC3=O)cc1)O2 (stereo not given) | inactive | 
CN(C)C(=O)NC1(c2ccccc2)CCN(CCC[C@]2(c3ccc(Cl)c(Cl)c3)CCCN(C(=O)c3ccccc3)C2)CC1 | inactive | 
OCC(O)CO | inactive | 
S=c1[nH]c2ccccc2s1 | inactive | 
O=NO | inactive | 
CN(C)CCCN1c2ccccc2Sc2ccc(Cl)cc21 | inactive | 
CO[C@@H]1COCC[C@@H]1N[C@@H]1CC[C@@](C(=O)N2CCc3ncc(C(F)(F)F)cc3C2)(C(C)C)C1 | inactive | 
CCN(CC)CCOc1ccc(C(=C(Cl)c2ccccc2)c2ccccc2)cc1 | inactive | 
C=CCc1ccc(OC)c(OC)c1 | inactive | 
CCCCC(CC)CO (stereo not given) | inactive | 
CCCCCCCCCCCCCCOS(=O)(=O)O | inactive | 
C#CC(O)C(CC)CCCC (stereo not given) | inactive | 
CCCCCCC(C=O)=Cc1ccccc1 | inactive | 
OCC(CO)n1cnc(-c2ccc(F)cc2)c1-c1ccnc(Oc2ccccc2)n1 | inactive | 
CC(C)(C)c1ccccc1 | inactive | 
CC(C)OC(=O)C(C)(C)Oc1ccc(C(=O)c2ccc(Cl)cc2)cc1 | inactive | 
O=C(Oc1ccccc1)c1cccc(C(=O)Oc2ccccc2)c1 | inactive | 

SMILES | outcome | AC50
CC(=O)[C@@]1(O)CC[C@H]2[C@@H]3CCC4=CC(=O)CC[C@]4(C)[C@H]3CC[C@@]21C | inactive | 
CCCCC(CC)COC(=O)CCCCCCCC(=O)OCC(CC)CCCC (stereo not given) | inactive | 
O=Cc1ccccc1C=O | inactive | 
c1ccc2occc2c1 | inactive | 
O=C1OC(c2ccc(O)cc2)(c2ccc(O)cc2)c2ccccc21 |  | 50 µM (active)
CSc1ccc(Oc2ccc(S(N)(=O)=O)cc2CN(C)C)cc1C | inactive | 
O=C1NC(=O)C(c2ccccc2)(c2ccccc2)N1 | inactive | 
CC(=O)O[C@]1(C(C)=O)CC[C@H]2[C@@H]3C=C(Cl)C4=CC(=O)[C@@H]5C[C@@H]5[C@]4(C)[C@H]3CC[C@@]21C | inactive | 
NC(=Nc1ccccc1)Nc1ccccc1 | inactive | 
Cc1occc(=O)c1O | inactive | 
CC1(C)C(=O)NC(=O)N1CO | inactive | 
CC(C)COC(=O)CCCCC(=O)OCC(C)C | inactive | 
COC(=O)[C@H]1[C@H]2C[C@@H]3c4[nH]c5cc(OC)ccc5c4CCN3C[C@H]2C[C@@H](OC(=O)c2cc(OC)c(OC)c(OC)c2)[C@@H]1OC |  | 42.2 µM (active)
CC(C)NCC(O)c1ccc(O)c(O)c1 (stereo not given) |  | 0.239 µM (active)
CN(C)C(=O)NC1(c2ccccc2)CCN(CC[C@@]2(c3ccc(F)c(F)c3)CN(C(=O)c3ccccc3)CCO2)CC1 | inactive | 
CC1=C(C)S(=O)(=O)CCS1(=O)=O |  | 88.4 µM (active)
Oc1ccc(O)cc1 | inactive | 
Oc1ccccc1O | inactive | 
CS(=O)(=O)c1ccc([C@@H](C[C@H]2CCC(=O)C2)C(=O)Nc2cnccn2)cc1Cl |  | 16.1 µM (active)
Cc1cc(SC2=C(O)C[C@@](CCc3ccc(N)cc3)(C(C)C)OC2=O)c(C(C)(C)C)cc1CO | inactive | 
